{"source": "PubChem BioAssay (NCATS)", "note": "Inconclusive results are not listed. Calls of active or inactive are those of the source. The call rests on the fitted dose curve; in most records, active means well fitted cell-killing curve with a large enough effect; inconclusive means small, poorly fitted or top-dose-only effect; inactive means flat fitted curve, though single readings scatter. Potency means the concentration at half of the fitted maximal effect."}
{"experiment": "Cellular viability qHTS for adrenocortical cancer (ACC) cell line SW-13 (AID 1963989); further: nearly all actives have a fitted effect of over 65% in size;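 on activity (max response): cells grown in serum-free medium with ITS supplement; on the % scale 0 is the no-effect control and ±100 the full control effect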", "conditions": "SW-13 ACC cells viability, CellTiter-Glo, 48 h; activity (max response): hits give low values", "summary_of_the_method": "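IC50 and maximal-response values come from four-parameter logistic fits of titration data. SW-13 cells in serum-free medium received compounds (up to 46 uM final) for 48 h before CellTiter-Glo luminescence.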"}
{"smiles": "CCCN1CCC[C@@H]2Cc3nc(N)ncc3C[C@H]21", "activity (max response)": "3.03% (inactive)"}
{"smiles": "Nc1nc(N)nc(NC2CC2)n1", "activity (max response)": "-6.71% (inactive)"}
{"smiles": "CCN1C[C@]2(OC(=O)c3ccccc3NC(C)=O)CC[C@H](OC)[C@@]34[C@H]5CC6[C@@H](OC)C[C@](O)(C(C[C@@H]23)[C@@H]14)[C@@]5(O)[C@@H]6OC", "activity (max response)": "-5.39% (inactive)"}
{"smiles": "COC1(CS(=O)c2ccccc2)CCN(CCc2c[nH]c3ccc(F)cc23)CC1", "note": "(centres undefined)", "activity (max response)": "-19.4% (inactive)"}
{"smiles": "CCCCCCCCCCCCCCCC[N+](C)(C)C", "Potency": "7.31 µM (active)"}
{"smiles": "C[C@]12CC[C@H]3[C@@H](CCC4=CC(=O)CC[C@@]43C)[C@H]1CC[C@H]2OC(=O)CCC1CCCC1", "activity (max response)": "-10.5% (inactive)"}
{"smiles": "C=CCN1C[C@H](C)N([C@H](c2ccc(C(=O)N(CC)CC)cc2)c2cccc(OC)c2)C[C@H]1C", "activity (max response)": "-5.15% (inactive)"}
{"smiles": "C[C@]12COC(=O)C[C@@H]1CC[C@@H]1[C@@H]2CC[C@@]2(C)[C@H]1CC[C@]2(C)O", "activity (max response)": "-23.6% (inactive)"}
{"smiles": "CN(C)CCN(C)CCc1ccc(Cl)c(Cl)c1", "activity (max response)": "-5.37% (inactive)"}
{"smiles": "CCOC(=O)c1c(C(C#N)=CN)c2ccc(Cl)c(Cl)c2n1C", "activity (max response)": "-1.19% (inactive)"}
{"smiles": "CCCOC(=O)c1cncn1C(C)c1ccccc1", "note": "(centres undefined)", "activity (max response)": "12% (inactive)"}
{"experiment": "Cellular viability qHTS for adrenocortical cancer (ACC) cell line NCI-H295R (AID 1963990); further: nearly all actives have a fitted effect of over 60% in size;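 on activity change, negative = viability loss: 0% = DMSO only wells and -100% = full killing with cytotoxic reference compound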", "conditions": "CellTiter-Glo ATP luminescence, 48 h; series mostly up to 46.1 µM; activity change, negative = viability loss: at the top concentration", "summary_of_the_method": "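Adrenocortical carcinoma cells, suspended at 300 000 cells/mL in serum-free DMEM plus ITS, rested overnight before pin transfer of compound. After two days' incubation, ATP-dependent luminescence was recorded and curve-fitted.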"}
{"smiles": "c1ccc2c(c1)OCC(C1=NCCN1)O2", "note": "(centres undefined)", "Potency": "13 µM (active)"}
{"smiles": "CCCN1CCC[C@@H]2Cc3nc(N)ncc3C[C@H]21", "activity change, negative = viability loss": "-27.1% (inactive)"}
{"smiles": "COc1cccc(C(=O)CCN[C@@H](C)[C@H](O)c2ccccc2)c1", "Potency": "25.9 µM (active)"}
{"smiles": "Nc1nc(N)nc(NC2CC2)n1", "activity change, negative = viability loss": "-12.3% (inactive)"}
{"smiles": "COC1(CS(=O)c2ccccc2)CCN(CCc2c[nH]c3ccc(F)cc23)CC1", "note": "(centres undefined)", "activity change, negative = viability loss": "-17.6% (inactive)"}
{"smiles": "C/C=C(\\C)C(=O)N[C@@H](c1ccccc1)[C@@H](O)C(=O)O[C@H]1C[C@@]2(O)[C@@H](OC(=O)c3ccccc3)[C@@H]3[C@]4(OC(C)=O)CO[C@@H]4C[C@H](O)[C@@]3(C)C(=O)[C@H](OC(C)=O)C(=C1C)C2(C)C", "Potency": "0.891 µM (active)"}
{"smiles": "CCCCCCCCCCCCCCCC[N+](C)(C)C", "Potency": "8.2 µM (active)"}
{"smiles": "C[C@]12CC[C@H]3[C@@H](CCC4=CC(=O)CC[C@@]43C)[C@H]1CC[C@H]2OC(=O)CCC1CCCC1", "activity change, negative = viability loss": "-15.7% (inactive)"}
{"smiles": "C=CCN1C[C@H](C)N([C@H](c2ccc(C(=O)N(CC)CC)cc2)c2cccc(OC)c2)C[C@H]1C", "activity change, negative = viability loss": "-0.737% (inactive)"}
{"smiles": "C[C@]12COC(=O)C[C@@H]1CC[C@@H]1[C@@H]2CC[C@@]2(C)[C@H]1CC[C@]2(C)O", "activity change, negative = viability loss": "-5.36% (inactive)"}
{"smiles": "NC1=NC(=O)N2CC12", "note": "(centres undefined)", "activity change, negative = viability loss": "-0.0166% (inactive)"}
{"smiles": "CN(C)CCN(C)CCc1ccc(Cl)c(Cl)c1", "activity change, negative = viability loss": "-0.68% (inactive)"}
{"smiles": "C=CCOC(Cn1ccnc1)c1ccc(Cl)cc1Cl", "note": "(centres undefined)", "activity change, negative = viability loss": "-31.7% (inactive)"}
{"smiles": "CCOC(=O)c1c(C(C#N)=CN)c2ccc(Cl)c(Cl)c2n1C", "activity change, negative = viability loss": "-33.4% (inactive)"}
{"smiles": "C[C@]12Cc3nonc3C[C@@H]1CC[C@@H]1[C@@H]2CC[C@@]2(C)[C@H]1CC[C@]2(C)O", "Potency": "23.1 µM (active)"}
{"smiles": "C[C@]12Cc3cn[nH]c3C[C@@H]1CC[C@@H]1[C@@H]2CC[C@@]2(C)[C@H]1CC[C@]2(C)O", "activity change, negative = viability loss": "-8.1% (inactive)"}
{"smiles": "COC1CC(=C(c2cccs2)c2cccs2)C[N+](C)(C)C1", "note": "(centres undefined)", "activity change, negative = viability loss": "-9.18% (inactive)"}
{"smiles": "CCCOC(=O)c1cncn1C(C)c1ccccc1", "note": "(centres undefined)", "activity change, negative = viability loss": "-1.73% (inactive)"}
